Compounds without any hit were thinned out: in the full panel of roughly 83,000, 20% have a hit.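 Activity criterion: percent growth below 10, measured after cells in 96-well plates were exposed to a single compound concentration for 48 hours.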 Unmarked numbers belong to inactive results. Activity calls are given as the source filed them.
What follows are compounds tested on OVCAR-4 ovarian (assay: NCI-60 one-dose screen, 48 h (100 = growth as untreated, 0 = no growth, -100 = all killed)). Conditions: 10 µM unless noted.
`Cc1nn(-c2ccccc2)c2ncnc(N/N=C/c3cccc(O)c3)c12` was tested, and the growth was 30.2%.
`C=C1CC[C@@H]2[C@]3(C)COC(c4ccccc4)O[C@@H]3CC[C@@]2(C)[C@@H]1C/C=C1/C(=O)OC[C@H]1O` (stereo partly specified) gave a growth of 83.4%.
In the case of `CN(C)CCNC(=O)c1ccc(-c2nc3ccc4[nH]ncc4c3c3c2CCC3)cc1`, the growth is reported as 10.2%.
`Fc1ccc(-c2cc3nc(C(Cl)Cl)nc(-c4ccc(F)cc4)n3n2)cc1` was tested, and the growth was -9.54% (active).
`C=C(C=O)[C@@H]1CC[C@]2(C)[C@H](C(=O)C=C3[C@H]4C[C@](C)(C(=O)OC)CC[C@]4(C)CC[C@]32C)[C@@]1(C)CCC#N` was tested, and the growth was 20.6%.
For `CCc1ccc(SC2c3ccc(N(CC)CC)cc3Oc3nc(N)c(C#N)c(N)c32)cc1` (stereo unspecified), the growth was 7.28% (active).
With `CCOC(=O)C1=NNC(c2ccc(Cl)cc2)C1C(=O)N1C(=S)NC(=O)C1CC(C)C` (stereo unspecified) the growth was 96.5%.
In the case of `C#CCn1cccc1CNc1ccc(OC)cc1`, the growth is reported as -63.8% (active).
Compound `NC(N)=Nc1ccc(Oc2cccc(NC(N)=Nc3ccc(Br)cc3)c2)cn1` has a growth of 71%.
Compound `CC1(C)CC[C@]2(CN)CC[C@]3(C)C(=CC[C@@H]4[C@@]5(C)CCCNC(C)(C)[C@@H]5CC[C@]43C)[C@H]2C1` has a growth of 103%.
Work on `O=C1C(c2ccccc2)=C(N2CCc3ccccc32)OC1(Cl)Cl` yielded a growth of 59.9%.
Work on `CC(=O)c1nnn(-c2c(C(=O)n3nc(C)cc3C)sc(=S)n2-c2ccccc2)c1C` yielded a growth of 100%.
For `COC(=O)C1(C)CCC[C@]2(C)[C@H]3C[C@H]4C(C(C)C)=C[C@]3(CC[C@@H]12)[C@H]1[C@@H]4[C@@H](OC(=O)c2ccco2)CC[C@@H]1OC(=O)c1ccco1` (stereo partly specified), the growth was 103%.
`CC(=O)N1C(=S)NC(=O)C1CC(C)C` (stereo unspecified) gave a growth of 99.5%.
Work on `C#Cc1ccc(C(=O)NCc2ccc(/C=C/C(=O)c3nccn3C)cc2)cc1` yielded a growth of 39%.
For `Cn1ccnc1C(=O)/C=C/c1ccc(NC(=O)c2ccc(F)cc2)cc1`, the growth was 37.1%.
For `O=C(O)c1ccc(-n2cc(CNc3cccc(Cl)c3)c(-c3ccc(F)cc3)n2)cc1`, the growth was 100%.
For `CCC1=Cc2cc(OC)ccc2OC12C=Cc1cc(OC)ccc1O2` (stereo unspecified), the growth was 56.8%.
`CCO/C=N/C1=C(C#N)C(c2ccc(OC)cc2)c2sc3c(C)cccc3c2O1` (stereo unspecified) showed a growth of 85.3%.
`COc1cccc(O)c1/C=C(/C)c1ccc2c(OC)cccc2[o+]1` showed a growth of 103%.
`C#CCNC1CCC(c2csc(C#C)n2)=C1C` (stereo unspecified) was tested, and the growth was 90.3%.
In the case of `CCO/C=N/C1=C(C#N)C(c2ccc(OC)cc2)c2sc3c(CC)cccc3c2O1` (stereo unspecified), the growth is reported as 65%.
Work on `C=CCn1c(SCC(=O)Nc2ccc(C(=O)/C=C/c3ccc(Cl)cc3)cc2)nnc1-c1c[nH]c2ccccc12` yielded a growth of 66.9%.
Work on `N#Cc1cccc(CN2CCC3=C(C2)C(=O)N(Cc2ccc(Cl)cc2)C2=NCCCN23)c1` yielded a growth of 20.8%.
With `CCN(CC)c1cn(-c2ccc(S(N)(=O)=O)cc2)nn1` the growth was 101%.
`CCCCCc1ccc(S(=O)(=O)Nc2cccc(-c3csc(NC(=O)CCCCCN4CCN(C)CC4)n3)c2)cc1` showed a growth of 71.4%.
For `CCCCCc1ccc(S(=O)(=O)Nc2cc(-c3csc(NC(=O)CN4CCN(C)CC4)n3)ccc2OC)cc1`, the growth was 41.8%.
For `COc1ccccc1NCc1cccn1Cc1ccc(F)cc1`, the growth was 96.9%.
`CC(=O)c1cc(C(=O)c2ccc(Br)cc2)n2cc(C)cc(C)c12` was tested, and the growth was 93.4%.
Compound `O=C1Nc2ccccc2/C1=C/c1ccc(COCC2CO2)n1-c1ccc(O)cc1` (stereo unspecified) has a growth of 101%.
`C/C(=N\O)[C@H]1C[C@]23CC[C@]4(C)[C@H](CC[C@@H]5[C@@]6(C)CC/C(=N/O)C(C)(C)[C@@H]6CC[C@]54C)[C@H]2[C@H](C)C1(C)OC3` showed a growth of 82.8%.
`NC(N)=Nc1ccc(Oc2cccc(Oc3ccc(Cl)c(C(F)(F)F)c3)c2)cn1` was tested, and the growth was -76.8% (active).
Compound `COc1ccc([C@@H]2c3[nH]c4ccccc4c3C[C@H]3C(=O)N(C4CCN(CC5CCCCC5)CC4)CC(=O)N23)c(OC)c1` has a growth of 70.5%.
Work on `COc1ccc(C2CC(c3ccc(Nc4nc(NCCO)nc(N5CCOCC5)n4)cc3)=Nc3c(N)nc(N)nc3N2)cc1` (stereo unspecified) yielded a growth of 104%.
With `Cc1ccc2c(c1)Oc1nc(N)c(C#N)c(N)c1C2Sc1ccc(F)cc1` (stereo unspecified) the growth was -99.3% (active).
With `O=C(CCn1c[n+](CC(=O)c2ccc(-c3ccccc3)cc2)c2ccccc21)Nc1cccc2cccnc12` the growth was 24.8%.
For `O=S(=O)(NCCNc1nccc(-n2cnc3ccccc32)n1)c1ccc(Cl)cc1`, the growth was 95.2%.
`O=C1CCCc2nc(Nc3ccc(S(=O)(=O)Nc4ccc([N+](=O)[O-])cc4)cc3)ncc21` was tested, and the growth was 107%.

What follows are compounds tested on SK-OV-3 ovarian in the same assay as above. Conditions: 10 µM unless noted.
With `Cc1nn(-c2ccccc2)c2ncnc(N/N=C/c3cccc(O)c3)c12` the growth was 88.4%.
Work on `C=C1CC[C@@H]2[C@]3(C)COC(c4ccccc4)O[C@@H]3CC[C@@]2(C)[C@@H]1C/C=C1/C(=O)OC[C@H]1O` (stereo partly specified) yielded a growth of 119%.
`CN(C)CCNC(=O)c1ccc(-c2nc3ccc4[nH]ncc4c3c3c2CCC3)cc1` was tested, and the growth was 0.409% (active).
With `Fc1ccc(-c2cc3nc(C(Cl)Cl)nc(-c4ccc(F)cc4)n3n2)cc1` the growth was -29.2% (active).
With `C=C(C=O)[C@@H]1CC[C@]2(C)[C@H](C(=O)C=C3[C@H]4C[C@](C)(C(=O)OC)CC[C@]4(C)CC[C@]32C)[C@@]1(C)CCC#N` the growth was 102%.
`CCc1ccc(SC2c3ccc(N(CC)CC)cc3Oc3nc(N)c(C#N)c(N)c32)cc1` (stereo unspecified) gave a growth of 17.8%.
For `CCOC(=O)C1=NNC(c2ccc(Cl)cc2)C1C(=O)N1C(=S)NC(=O)C1CC(C)C` (stereo unspecified), the growth was 93.5%.
For `C#CCn1cccc1CNc1ccc(OC)cc1`, the growth was -63.5% (active).
Compound `NC(N)=Nc1ccc(Oc2cccc(NC(N)=Nc3ccc(Br)cc3)c2)cn1` has a growth of 73.6%.
Work on `CC1(C)CC[C@]2(CN)CC[C@]3(C)C(=CC[C@@H]4[C@@]5(C)CCCNC(C)(C)[C@@H]5CC[C@]43C)[C@H]2C1` yielded a growth of 106%.
Work on `O=C1C(c2ccccc2)=C(N2CCc3ccccc32)OC1(Cl)Cl` yielded a growth of 112%.
In the case of `CC(=O)c1nnn(-c2c(C(=O)n3nc(C)cc3C)sc(=S)n2-c2ccccc2)c1C`, the growth is reported as 108%.
With `COC(=O)C1(C)CCC[C@]2(C)[C@H]3C[C@H]4C(C(C)C)=C[C@]3(CC[C@@H]12)[C@H]1[C@@H]4[C@@H](OC(=O)c2ccco2)CC[C@@H]1OC(=O)c1ccco1` (stereo partly specified) the growth was 115%.
With `CC(=O)N1C(=S)NC(=O)C1CC(C)C` (stereo unspecified) the growth was 101%.
`C#Cc1ccc(C(=O)NCc2ccc(/C=C/C(=O)c3nccn3C)cc2)cc1` was tested, and the growth was 50.2%.
For `Cn1ccnc1C(=O)/C=C/c1ccc(NC(=O)c2ccc(F)cc2)cc1`, the growth was 67.2%.
`O=C(O)c1ccc(-n2cc(CNc3cccc(Cl)c3)c(-c3ccc(F)cc3)n2)cc1` was tested, and the growth was 106%.
With `CCC1=Cc2cc(OC)ccc2OC12C=Cc1cc(OC)ccc1O2` (stereo unspecified) the growth was 24%.
Work on `CCO/C=N/C1=C(C#N)C(c2ccc(OC)cc2)c2sc3c(C)cccc3c2O1` (stereo unspecified) yielded a growth of 50.3%.
Work on `COc1cccc(O)c1/C=C(/C)c1ccc2c(OC)cccc2[o+]1` yielded a growth of 106%.
In the case of `C#CCNC1CCC(c2csc(C#C)n2)=C1C` (stereo unspecified), the growth is reported as 92.7%.
`CCO/C=N/C1=C(C#N)C(c2ccc(OC)cc2)c2sc3c(CC)cccc3c2O1` (stereo unspecified) showed a growth of 66.6%.
For `C=CCn1c(SCC(=O)Nc2ccc(C(=O)/C=C/c3ccc(Cl)cc3)cc2)nnc1-c1c[nH]c2ccccc12`, the growth was 86.7%.
`N#Cc1cccc(CN2CCC3=C(C2)C(=O)N(Cc2ccc(Cl)cc2)C2=NCCCN23)c1` gave a growth of 35.9%.
`CCN(CC)c1cn(-c2ccc(S(N)(=O)=O)cc2)nn1` showed a growth of 113%.
`CCCCCc1ccc(S(=O)(=O)Nc2cccc(-c3csc(NC(=O)CCCCCN4CCN(C)CC4)n3)c2)cc1` gave a growth of 97.9%.
With `CCCCCc1ccc(S(=O)(=O)Nc2cc(-c3csc(NC(=O)CN4CCN(C)CC4)n3)ccc2OC)cc1` the growth was 73.4%.
For `COc1ccccc1NCc1cccn1Cc1ccc(F)cc1`, the growth was 116%.
`CC(=O)c1cc(C(=O)c2ccc(Br)cc2)n2cc(C)cc(C)c12` was tested, and the growth was 94.9%.
With `O=C1Nc2ccccc2/C1=C/c1ccc(COCC2CO2)n1-c1ccc(O)cc1` (stereo unspecified) the growth was 114%.
In the case of `C/C(=N\O)[C@H]1C[C@]23CC[C@]4(C)[C@H](CC[C@@H]5[C@@]6(C)CC/C(=N/O)C(C)(C)[C@@H]6CC[C@]54C)[C@H]2[C@H](C)C1(C)OC3`, the growth is reported as 122%.
Work on `NC(N)=Nc1ccc(Oc2cccc(Oc3ccc(Cl)c(C(F)(F)F)c3)c2)cn1` yielded a growth of 75.8%.
`COc1ccc([C@@H]2c3[nH]c4ccccc4c3C[C@H]3C(=O)N(C4CCN(CC5CCCCC5)CC4)CC(=O)N23)c(OC)c1` gave a growth of 86.2%.
Work on `COc1ccc(C2CC(c3ccc(Nc4nc(NCCO)nc(N5CCOCC5)n4)cc3)=Nc3c(N)nc(N)nc3N2)cc1` (stereo unspecified) yielded a growth of 109%.
`Cc1ccc2c(c1)Oc1nc(N)c(C#N)c(N)c1C2Sc1ccc(F)cc1` (stereo unspecified) was tested, and the growth was -94.5% (active).
With `O=C(CCn1c[n+](CC(=O)c2ccc(-c3ccccc3)cc2)c2ccccc21)Nc1cccc2cccnc12` the growth was 74.9%.
For `O=S(=O)(NCCNc1nccc(-n2cnc3ccccc32)n1)c1ccc(Cl)cc1`, the growth was 112%.
`O=C1CCCc2nc(Nc3ccc(S(=O)(=O)Nc4ccc([N+](=O)[O-])cc4)cc3)ncc21` showed a growth of 109%.
